# Bioassay records (PubChem BioAssay)
# This is a sample that favours compounds with a hit; in the whole collection about 3.2% have one here.
# S16 F2sN tox: cytotoxicity in S16 Pmp22-F2sN Schwann cells. hit rate 0.48% among 43,000. Potency, µM (titrated, usually from 57.5 µM), inactives show top-dose activity change, negative = cytotoxicity, usual class: cytotoxic. S16 Pmp22-F2sN Schwann cells viability, CellTiter-Glo, 24 h; also: potency is read from the fitted curve at half-maximal effect; % is scaled to controls: 0 for no effect and ±100 for the full control effect; nearly all actives have a fitted effect of over 65% in size
#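 Viability was measured by CellTiter-Glo luminescence (15 min, room temperature). This followed 24 h at 37 °C of compound exposure (23 nL pin transfer) in S16 Pmp22-F2sN Schwann cells, 500-1,000 per well.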
# PMP22 txn prim: modulators of PMP22 gene transcription in S16 Schwann cells; Potency, µM (top dose mostly 57.5 µM), inactives show top-dose activity change, negative = inhibition, most hits filed as inhibitors; S16 Pmp22-F2sN Schwann cells, FLuc/NLuc coincidence luminescence, 24 h; hit rate 2% among 43,000; active = clear falling dose curves in both reporters; inconclusive = both reporters move, but less clearly or upward; inactive = either reporter flat; the % is the NLuc reporter signal; also: potency is read from the fitted curve at half-maximal effect; % is scaled to controls: 0 for no effect and ±100 for the full control effect
#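 Rat S16 Pmp22-F2sN cells, 500-1,000/well in phenol red-free DMEM + 10% FBS, compound-treated 24 h (37C, 5% CO2). Luminescence: FLuc read, Stop&Glo added, NLuc read.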
# p53null 39C tox: selectivity test: cytotoxicity in p53 null cells, nonpermissive temperature | H1299 p53-null (neo) cells, 39C, ATPlite viability, 24 h | Potency, µM (titrated, usually from 46.1 µM), without a hit: at the highest dose activity, negative = cell killing, actives largely listed as cytotoxic | hit rate 0.97% among 55,000;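 also: potency is read from the fitted curve at half-maximal effect; 0% = DMSO only and -100% = full killing by 100 µM tamoxifen; nearly all actives have a fitted effect of over 50% in size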
#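 Luminescent ATP signal reported cell survival after H1299 lines (neo, p53 null; or p53 A138V) received up to 46 uM compound and 24 hr incubation at 39C.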
# p53null 32C kill: kills p53 null cells at the permissive temperature | H1299-neo p53 null cells, ATP luminescence, 24 h, 32C | Potency, µM (doses to about 46.1 µM), for the others: at the highest dose activity change, negative = cytotoxicity, actives largely listed as cytotoxic | hit rate 0.62% among 55,000 | AID 903;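 also: potency is read from the fitted curve at half-maximal effect; 0% = DMSO only and -100% = full killing by 100 µM tamoxifen; nearly all actives have a fitted effect of over 55% in size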
#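 Cytotoxicity: H1299-neo (no p53), 32C, 24 h treatment. Concentrations up to 46 uM. Readout cellular ATP, luminescence. Normalization to DMSO basal and tamoxifen 100 uM maximal kill.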
# mTORC1 inh: inhibitors of mTORC1 signaling in Tsc2-/- p53-/- MEF cells. Tsc2-/- p53-/- MEF, phospho-rpS6 immunofluorescence/PI, 24 h. Potency, µM (series often up to 38.3 µM), without a hit: top-dose activity change, negative = inhibition, usual class: inhibitors. hit rate 0.78% among 44,000;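 also: potency is read from the fitted curve at half-maximal effect; plate controls were DMSO for no effect and rapamycin for full effect; nearly all actives have a fitted effect of over 50% in size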
#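 Readout is phospho-S6 Alexa 488 signal normalized to PI per well, reported as % active cells with thresholds set from rapamycin (7.5 nM) and DMSO controls. Cells: Tsc2-/-, p53-/- MEFs, 24 hrs compound at 37 C; PI cell number serves as viability.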
# NLuc sat counter: NanoLuc enzyme inhibition artifact for PMP22 screen | shares compounds with PMP22 txn prim | Secreted NLuc enzyme (filtered S16 cell medium), Nano-Glo luminescence | Potency, µM (titrated, usually from 57.5 µM), for inactives: top-dose activity change, negative = inhibition, usual class: inhibitors | hit rate 4% among 690; also: potency is read from the fitted curve at half-maximal effect; % is scaled to controls: 0 for no effect and ±100 for the full control effect
# NLuc Km ctr: NanoLuc inhibition at Km substrate, PMP22 artifact check; shares compounds with PMP22 txn prim; secreted NLuc enzyme, coelenterazine luminescence, Km conditions; Potency, µM (top dose mostly 57.5 µM), for the others: at the highest dose activity change, negative = inhibition, most hits filed as inhibitors; hit rate 5% among 690; also: potency is read from the fitted curve at half-maximal effect; % is scaled to controls: 0 for no effect and ±100 for the full control effect
# FLuc ctr PMP22: firefly luciferase enzyme inhibition artifact for PMP22 screen; shares compounds with PMP22 txn prim; purified P. pyralis FLuc, luminescence, 10 min; Potency, µM (series often up to 57.5 µM), inactives show at the top dose activity, negative = inhibition, most hits filed as inhibitors; 690 tested, under 10 active; also: % of control where 0% means no effect
# Target sequence (P08659 whole entry, looked up): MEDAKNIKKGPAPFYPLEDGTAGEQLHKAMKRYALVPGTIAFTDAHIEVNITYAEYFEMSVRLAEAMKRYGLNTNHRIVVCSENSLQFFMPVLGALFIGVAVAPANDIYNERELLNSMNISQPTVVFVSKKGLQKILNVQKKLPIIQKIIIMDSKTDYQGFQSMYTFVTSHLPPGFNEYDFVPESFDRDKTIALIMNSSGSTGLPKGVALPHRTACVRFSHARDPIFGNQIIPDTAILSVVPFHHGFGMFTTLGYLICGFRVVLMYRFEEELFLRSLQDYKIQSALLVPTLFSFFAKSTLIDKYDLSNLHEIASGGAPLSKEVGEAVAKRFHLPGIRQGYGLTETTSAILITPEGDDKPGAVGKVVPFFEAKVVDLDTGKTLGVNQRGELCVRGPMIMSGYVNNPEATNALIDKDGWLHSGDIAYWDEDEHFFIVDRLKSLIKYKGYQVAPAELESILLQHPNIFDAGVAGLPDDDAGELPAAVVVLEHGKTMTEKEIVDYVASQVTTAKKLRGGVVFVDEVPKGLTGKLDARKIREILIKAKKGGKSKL
# S16 F2sN tox cnf: confirmation of cytotoxicity in S16 Pmp22-F2sN Schwann cells (luciferase reporters placed in the Pmp22 gene) | shares compounds with PMP22 txn prim | S16 Schwann cells viability, CellTiter-Glo ATP luminescence, 24 h | Potency, µM (highest dose often 57.5 µM), inactives show at the highest dose activity change, negative = viability loss, most hits filed as cytotoxic | hit rate 7% among 690 | AID 1508641; also: potency is read from the fitted curve at half-maximal effect; % is scaled to controls: 0 for no effect and ±100 for the full control effect
# PMP22 txn conf: confirmation of modulators of PMP22 gene transcription in S16 cells. shares compounds with PMP22 txn prim. S16 Schwann cells Pmp22-F2sN, dual luciferase, 24 h. Potency, µM (highest dose often 57.5 µM), inactives show at the top dose activity change, negative = inhibition, actives largely listed as inhibitors. hit rate 22% among 690. AID 1508646; active = clear falling dose curves in both reporters; inconclusive = both reporters move, but less clearly or upward; inactive = either reporter flat; the % is the FLuc reporter signal; also: potency is read from the fitted curve at half-maximal effect
# PMP22 HiBiT cnf: confirmation of modulators of rat PMP22 protein expression; 95 tested, under 10 active; shares compounds with PMP22 txn prim; Potency, µM (top dose mostly 27.9 µM), for inactives: top-dose activity change, negative = inhibition, most hits filed as inhibitors; S16 Schwann cells Pmp22-HiBiT, luminescence, 48 h; AID 1508647
# Target sequence (P25094 whole entry, looked up): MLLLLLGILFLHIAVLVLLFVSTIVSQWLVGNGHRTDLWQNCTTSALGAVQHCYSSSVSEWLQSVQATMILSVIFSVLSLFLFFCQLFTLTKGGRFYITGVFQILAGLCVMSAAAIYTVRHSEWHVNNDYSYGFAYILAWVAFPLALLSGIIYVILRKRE
# Starred values were filed as active, the others as inactive; u = inconclusive; x = not tested or not shown; [ ] = dose if it differs, or a comment. Unless noted, calls follow the shape of the dose curve; as a rule, active = well fitted curve in the direction sought with a large enough effect; inconclusive = small, poorly fitted or top-dose-only effect, or another doubt; inactive = no such curve, though single readings can be large; an effect the other way counts as inactive or inconclusive.
SMILES,S16 F2sN tox,PMP22 txn prim,p53null 39C tox,p53null 32C kill,mTORC1 inh,NLuc sat counter,NLuc Km ctr,FLuc ctr PMP22,S16 F2sN tox cnf,PMP22 txn conf,others
Cc1ccc(-c2cc(C(=O)NCCc3ccccc3)c3ccccc3n2)cc1C,-30%,-76%,10%,-18%,11%,x,x,x,x,x,
CCc1ccc(Oc2nc3c(C)cccn3c(=O)c2/C=C(\C#N)c2nc3ccccc3[nH]2)cc1,14%,-16%,-30%,4%,u,x,x,x,x,x,
CCC1=Nc2cc(C(=O)NCc3ccccc3Cl)ccc2Sc2ccc(C)cc21,-14%,10µM*,11%,18%,u,-4%,1%,-6%,16%,-24%,
COc1ccc(/C=C(\C#N)c2nc3ccccc3c(=O)[nH]2)cc1OC,1%,-18%,1%,-4%,-1%,x,x,x,x,x,
CCOc1ccc(CCNC(=O)c2c(C)oc3ncn(CC(C)C)c(=O)c23)cc1,2%,20µM*,-29%,-5%,5%,u,2%,u,2%,-32%,
CCOC(=O)c1c(NC(=O)c2ccc(S(=O)(=O)N3CCCC(C)C3)cc2)sc2c1CC(C)(C)NC2(C)C (stereo not given),u,u,25%,-12%,u,x,x,x,x,x,
COc1ccc(C)cc1NC(=O)c1nnn(CC(=O)Nc2c(C)cccc2C)c1N,1%,9.2µM*,-9%,9%,-5%,1%,5%,1%,u,u,
C=CCN(CC=C)S(=O)(=O)c1ccc(NC(=O)COc2ccccc2OC)cc1,x,x,-14%,-17%,x,x,x,x,x,x,
COc1cc(/C=C(\C#N)c2nc3ccccc3[nH]2)ccc1OCc1ccccc1F,5%,13µM*,-18%,-10%,3%,u,u,-5%,-2%,u,
CCOc1ccc2oc(=O)cc(CN3CCN(c4ccccc4)CC3)c2c1,-24%,u,10%,5%,5%,x,x,x,x,x,
Cc1ccc(OC(C)C(=O)NCC2(N3CCOCC3)CCCCC2)cc1C (stereo not given),-15%,u,-9%,-7%,u,x,x,x,x,x,
Cc1ccc(C)c(N2CCN(CCCNC(=O)Cn3c(-c4cccs4)cc4ccccc43)CC2)c1,u,13µM*,u,u,u,-4%,-5%,-1%,u,u,PMP22 HiBiT cnf=15%
COC(=O)C1=C(C)N=C2SCCC(=O)N2C1c1ccc(OCc2ccccc2)c(OC)c1 (stereo not given),15%,-7%,-11%,3%,-1%,x,x,x,x,x,
CCCc1cnc2c(c1SCc1cccc(C)c1)c(=O)n(C)c(=O)n2C,2%,11%,14%,3%,3%,x,x,x,x,x,
Cc1cnc(C(=O)Nc2ccc(N3CCOCC3)cc2)cn1,x,x,14%,-12%,x,x,x,x,x,x,
CCOC(=O)c1cc2c(=O)n3ccccc3nc2n(CC2CCCO2)c1=NC(=O)c1cccc(C(F)(F)F)c1 (stereo not given),1%,4.9µM*,1%,-5%,-20%,-19%,u,9%,5%,u,
CCN(CC)S(=O)(=O)c1ccc(/C=C/C(=O)Nc2ccc(F)cc2F)cc1,x,x,18%[1.84 µM],x,x,x,x,x,x,x,
Cc1ccc(NC(=O)c2oc3ccc4c(c3c2C)C(=O)CC(C)(C)O4)c(C)c1,16%,-6%,-6%,-16%,6%,x,x,x,x,x,
O=C(CCCn1c(=O)c2ccccc2n(CC(=O)Nc2ccc(F)cc2F)c1=O)NCc1ccccc1Cl,13%,u,-28%,-6%,-8%,x,x,x,x,x,
CCC(Sc1nncn2c1cc1occc12)C(=O)Nc1ccc(C)c(Cl)c1 (stereo not given),u,17µM*,6%,6%,0%,u,u,-16%,-5%,u,
Cc1cc(C)c(Nc2ncnc3c2cnn3C)c(C)c1,u,u,10%,12%,u,-8%,-1%,4%,-13%,-5%,
N#CC1=C2SCN(C3CCCCC3)CN2C(=O)CC1c1c(F)cccc1Cl (stereo not given),-2%,9.5µM*,10%,3%,-1%,11µM*,7.7µM*,-11%,2%,-18%,
COc1c(Cl)cc(Cl)cc1/C=C(\C#N)c1nc2ccccc2[nH]1,u,11µM*,2%,-19%,-9%,u,u,6%,-19%,u,
COc1ccc(NC(=O)CCn2c(=O)c3cccn3c3cccnc32)cc1Cl,18%,-17%,-23%,-3%,-1%,x,x,x,x,x,
COc1ccc(NC(=O)CCCn2c(=O)c3cccn3c3cccnc32)cc1Cl,-1%,15µM*,-12%,-9%,-4%,-17%,-18%,-7%,-6%,-26%,
COc1cccc(CNC(=O)c2cccc(NC(=O)c3nsc4ccccc34)c2)c1,u,-10%,-17%,-6%,3%,x,x,x,x,x,
COc1ccc(-n2c(=O)c3c(c4cc(OC)ccc4n3C)n(CCC(C)C)c2=O)cc1,8%,2.1µM*,10%,1%,1%,-18%,-2%,3%,9%,-21%,
